Compound activity as filed in PubChem.
Bcl-xL primary – blocks human Bcl-xL binding to Bim BH3 peptide | Q07817 | GST-Bcl-xL / FITC-Bim BH3 peptide fluorescence polarization | inhibition, % at 10.9 µM | 0.7% of 320,000 active;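 active = inhibition above the mean of all tested compounds plus 3 SD, cutoff set per campaign, cut at about 30% in these data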;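 note: 0% = DMSO wells and 100% = unlabeled Bim-BH3 peptide competitor; inhibitors lower millipolarization by displacing the labeled peptide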
Target sequence (Q07817 whole entry, looked up): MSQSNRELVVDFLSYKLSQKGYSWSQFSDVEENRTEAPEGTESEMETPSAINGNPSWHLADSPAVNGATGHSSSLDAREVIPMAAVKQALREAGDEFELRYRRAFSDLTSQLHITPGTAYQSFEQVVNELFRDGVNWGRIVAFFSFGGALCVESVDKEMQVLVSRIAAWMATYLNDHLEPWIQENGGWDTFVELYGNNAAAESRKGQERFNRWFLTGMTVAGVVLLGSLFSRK
MCL1-BIM inh – inhibitors of human MCL1 binding to BIM-BH3 peptide. Q07820. GST-MCL1 / FITC-Bim-BH3 fluorescence polarization. inhibition, % at 10.9 µM. 0.68% of 320,000 active. AID 2057;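 active = inhibition above the mean inhibition of all tested compounds plus 3 SD, set per campaign, cut at about 40% in these data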;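 note: 0% = DMSO wells and 100% = unlabeled Bim-BH3 peptide control; higher means more loss of mP so more displacement of Bim peptide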
Target sequence (Q07820 whole entry, looked up): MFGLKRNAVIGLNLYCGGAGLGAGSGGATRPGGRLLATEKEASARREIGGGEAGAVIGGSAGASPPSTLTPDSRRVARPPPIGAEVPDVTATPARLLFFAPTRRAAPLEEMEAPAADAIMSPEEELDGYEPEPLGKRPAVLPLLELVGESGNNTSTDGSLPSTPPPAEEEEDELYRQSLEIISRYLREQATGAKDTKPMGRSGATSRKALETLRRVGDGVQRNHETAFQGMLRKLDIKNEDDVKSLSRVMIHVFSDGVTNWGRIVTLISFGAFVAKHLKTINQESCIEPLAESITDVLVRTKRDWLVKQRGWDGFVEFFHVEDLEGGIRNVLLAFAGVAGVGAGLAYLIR
MEX-5 binding – C. elegans MEX-5 TCR-2 RNA binding activity. Q9XUB2. AID 1832. activity score (negative = inhibition of binding), % at 10 µM. 0.38% of 300,000 active. MEX-5/FITC-TCR2 RNA binding, fluorescence polarization; stronger effect = lower value;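 active = inhibition past about -25% in most replicates, and total fluorescence under double the plate's negative control median, limit read from the data; inconclusive = replicates evenly split on the limit, or fluorescence at least double controls; inactive = too little inhibition in most replicates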;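 note: 0% = DMSO and -100% = 5 µM competing unlabeled TCR2 RNA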
GLD-1 TGE inh – GLD-1-TGE RNA interaction inhibition (C. elegans). Q17339. purified GLD-1 + fluorescein TGE RNA, fluorescence polarization. inhibition, % at 5.96 µM. 0.44% of 320,000 active;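 active = percent inhibition above a per-plate cutoff, the plate mean of test compounds plus 3 SD, cut at about 30% in these data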;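 note: 0% = DMSO wells with GLD-1 and probe and 100% = wells lacking GLD-1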
eLon inh – inhibitors of E. coli Lon protease | purified E. coli Lon protease, fluorescence polarization | inhibition, % at 7.94 µM | 0.42% of 360,000 active; in the data active = inhibition above about 13%, passing the limit was not always enough;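 note: 0% = enzyme with probe and DMSO and 100% = no enzyme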
Bcl-xL conf – Bcl-xL (human) inhibition, MCL1 counter-screen confirmation | inhibition, % at 10.9 µM | shares compounds with MCL1-BIM inh | AID 2166 | GST-Bcl-xL / FITC-Bim BH3 peptide FP binding | 54% of 1,700 active;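 active = inhibition above a cutoff equal to the mean inhibition of all tested compounds plus 3 SD, cut at about 30% in these data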;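 note: 0% = DMSO wells and 100% = unlabeled Bim BH3 control peptide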
MCL1 inh confirm – MCL1-BIM-BH3 interaction inhibition, confirmation; GST-MCL1 / FITC-Bim-BH3 fluorescence polarization; shares compounds with MCL1-BIM inh; 61% of 1,700 active; inhibition, % at 10.9 µM;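 active = inhibition above the average of all tested compounds plus 3 SD, cut at about 40% in these data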;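 note: 0% = DMSO wells and 100% = unlabeled Bim-BH3 control peptide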
Starred values were filed as active, the others as inactive; ? = inconclusive; . = not tested or not shown; + = active, no number. An excerpt weighted towards active compounds, which were near 1.4% of everything screened.

SMILES	Bcl-xL primary	MCL1-BIM inh	MEX-5 binding	GLD-1 TGE inh	eLon inh	Bcl-xL conf	MCL1 inh confirm
COC(=O)[C@]12CCCCC=C1N(Cc1ccc(Cl)cc1Cl)C(=O)[C@H](CC(=O)NCCCN1CCCC1=O)C2	.	.	.	.	0	.	.
O=C(COc1ccccc1C(=O)N/N=C\c1ccc(O)c(O)c1)N/N=C/c1ccc(O)c(O)c1	16	56*	-2	3	5	44*	81*
Clc1ccc(CN2CC[C@H]3C=CCc4cccc(c43)C2)cc1	4	0	.	1	-3	.	.
COC(=O)CCCC1=CC2=CC(=O)C(C)(OC(=O)c3cccs3)C(=O)C2=CN1c1ccccc1 (stereo unspecified)	17	16	-7	15	9	.	.
CCCCN(C(=O)C1=COCCO1)c1c(N)n(CCC)c(=O)[nH]c1=O	12	11	-2	10	-1	.	.
CN(C)C=Nc1nc2ccccc2nc1N1CCCC1	43*	41*	3	17	15	.	.
O=C1NC(Cc2ccccc2)c2nc3ccc(Cl)cc3c(=O)n2-c2ccc(Cl)cc21 (stereo unspecified)	5	8	.	0	.	.	.
CCCCCCCCN1C(=O)[C@H](CC(=O)N2CCN(C(=O)c3ccco3)CC2)C[C@@]2(C(=O)OCC)CCCC=C12	.	.	.	.	-1	.	.
CC(c1nc2ccccc2c(=O)[nH]1)N(C)c1ccc2ccccc2c1 (stereo unspecified)	74*	87*	3	78*	20	12	22
CC(C)CC(=O)Nc1ccc(Oc2ccc3c(c2)C(=O)NC3=O)cc1	5	11	1	7	-7	.	.
O=C1NC[C@H](CCCCN2CCN(CCc3ccccc3)C(=O)C2=O)N(CCc2ccccc2)C1=O	.	.	.	.	-2	.	.
O=c1nc2s/c(=C\c3ccco3)c(=O)n2nc1Cc1ccc(F)cc1	13	53*	0	-4	-19	27	68*
COc1cc(Cl)c(C)cc1NC(=O)CSc1sc2c(O)cc(=O)[nH]c2c1C#N	12	43*	1	0	-18	11	14
Nc1ccc(-c2c3ccc(=O)cc-3oc3cc(O)ccc23)c(C(=O)O)c1	86*	78*	.	16	-255	77*	76*
CCn1c(SCC(=O)NC2CCCC2)nc2c(c1=O)SCC2	.	.	.	.	5	.	.
CCCCCCCCN1C(=O)[C@H](CC(=O)NCCCCc2ccccc2)C[C@@]2(C(=O)OC)CCCCC=C12	.	.	.	.	-5	.	.
N#Cc1c(SCC(=O)Nc2nncs2)sc2c(O)cc(=O)[nH]c12	34*	70*	-14	-5	-15	25	53*
CC1(C)OC2COC(c3[nH]nc4c(=O)[nH]c(=O)[nH]c34)C2O1 (stereo unspecified)	.	.	.	.	-8	.	.
O=C(O)CCCCC1CCSS1 (stereo unspecified)	21	102*	?	3	-7	24	104*
Nc1ncnc2oc(-c3ccco3)c(-c3ccco3)c12	36*	95*	-18	8	10	40*	93*
C/C(=C\c1ccccc1)C1Nc2cccc3cccc(c23)N1	25	41*	.	11	.	20	20
Cc1ccc2[nH]c3c(c2c1)CN(C(=O)CN1CCN(c2ccccn2)CC1)CC3	66*	58*	-10	38*	3	13	15
COc1ccc(-c2ccc(C(=O)Nc3ccc(Cl)cc3)c3occc23)c(C)c1	.	.	.	.	6	.	.
Cc1ccc(C(=O)N/C(=C\c2ccc(-c3ccccc3[N+](=O)[O-])o2)C(=O)NCCCN(C)C)cc1	76*	80*	-27*	51*	18	19	9
CC(=O)c1c2c3c(cccc3n(C)c1=O)C(=O)c1ccccc1-2	85*	96*	-12	67*	.	129*	152*
SMILES	Bcl-xL primary	MCL1-BIM inh	MEX-5 binding	GLD-1 TGE inh	eLon inh	Bcl-xL conf	MCL1 inh confirm
Cc1ccc[n+](-c2nc3ccccc3nc2C(=C=[N-])C#N)c1	6	-1	1	-22	-17	.	.
CCOC(=O)C1=C(COC(=O)c2c(OC)cccc2OC)NC(=O)NC1C (stereo unspecified)	-9	-11	-1	-3	-4	.	.
CCCCC1=CC2=CC(=O)C(C)(OC(=O)c3ccco3)C(=O)C2=CO1 (stereo unspecified)	43*	49*	-36*	62*	.	33*	62*
Fc1ccc(-n2nnc(-c3ccccc3Br)n2)cc1	10	+	2	4	-2	6	8
CC(=O)Nc1cccc(C2=CC(c3ccco3)n3ncnc3N2)c1 (stereo unspecified)	116*	123*	-87*	69*	.	141*	177*
COC(=O)c1cc(NC(=O)Cc2cccs2)cc(C(=O)OC)c1	2	44*	-3	-4	-5	3	28
CC(C)CN(C(=O)COC(=O)c1cc2c(s1)CCC2)C1CCS(=O)(=O)C1 (stereo unspecified)	8	42*	0	6	4	-1	31
COCCn1cnnc1SCC(=O)Nc1sc2c(c1C#N)CCC2	2	16	.	-5	-21	.	.
Cc1ccc(C(=O)Nc2nnc(CC(=O)N/N=C/c3ccncc3)s2)cc1	1	-1	1	-5	6	.	.
Cc1ccc[n+](-c2[nH]c(=O)sc2/C=N/NC(=O)c2ccccc2[O-])c1	44*	75*	-27*	31*	6	39*	56*
CCOC(=O)CP(=O)(c1ccccc1)c1ccccc1	-1	0	2	4	-7	.	.
C=CCn1c(SCC(=O)Nc2ccc3c(c2)CCC3)nc2ccccc2c1=O	-1	+	-1	2	4	6	15
Cc1ccc(C2Nc3cccc4cccc(c34)N2)s1	51*	61*	-2	22	-1	16	8
COc1ccc(C(CNC(=O)c2cccc(S(=O)(=O)Nc3ccc(F)cc3)c2)N2CCCCC2)cc1 (stereo unspecified)	.	.	.	.	-21	.	.
COc1ccccc1NC(=O)N1CCc2[nH]c3ccc(F)cc3c2C1	52*	50*	-2	51*	4	14	20
COc1ccc(NC(=O)c2ccco2)cn1	70*	75*	-13	60*	16	64*	86*
CC(=O)NN1C(=O)/C(=C\c2ccc(Br)o2)SC1=S	33*	71*	-1	8	5	13	18
O=C(c1cnc(Cc2c[nH]c3ccccc23)c(I)c1)N1CCN(Cc2ccccc2)CC1	.	.	.	.	5	.	.
c1ccc(Oc2ccccc2-c2cc(NCCc3cccnc3)n3nccc3n2)cc1	.	.	.	.	9	.	.
CC(C)(C)n1c(O)c2n(c1=O)Cc1ccccc1N=C2c1ccccc1	.	.	.	.	-7	.	.
